Measured values published in PubChem BioAssay (EPA / NIEHS).
Calls of active or inactive are those of the source. The calls were made as follows: active = hit-call score of the fitted dose curve at least 0.9, where 1 is the maximum; inactive = score below 0.9.

experiment: APR_HepG2_CellLoss_72hr: Apredica 72-hour HepG2 Assay for Cell Loss (AID 2282915); settings: high-content imaging
Outline: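 HepG2 cells were exposed for 72 hr to compounds at 0.39–200 uM (ten concentrations, duplicate) in 0.5% v/v final DMSO. Nuclei were stained with Hoechst 33342 after 3.7% formaldehyde fixation, imaged at 20x, and counted; fits bidirectional versus DMSO.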

SMILES | outcome | AC50
O=c1ccc2ccccc2o1 | inactive | –
c1ccc(C[n+]2cccc3ccccc32)cc1 | – | 54.8 µM (active)
O=C(OCCCCCCOC(=O)c1ccccc1)c1ccccc1 | inactive | –
CCCCCCCCN(C)CCCCCCCC | inactive | –
Cc1ncc(CO)c(CO)c1O | inactive | –
Oc1ccc2ccccc2c1 | inactive | –
CCCCCCCCCCCC[N+](C)(C)C | – | 41.7 µM (active)
c1ccc2ccccc2c1 | – | 0.0736 µM (active)
CCCCCCCC[Si](OCC)(OCC)OCC | – | 34 µM (active)
OC12N=C(c3ccccc3)SC1Cc1cc(Cl)ccc12 (stereo unspecified) | – | 67.5 µM (active)
CN1C(=O)N(c2ccccc2Br)Cc2cnc(Nc3ccc4c(c3)OCC(CO)O4)nc21 (stereo unspecified) | – | 6.32 µM (active)
CC(C)(C)c1csc(-c2cc3cc(OCc4ccccc4CC(=O)O)ccc3o2)n1 | inactive | –
CN(C[C@@H](CC[N+]12CCC(C3CCCCC3)(CC1)CC2)c1ccc(Cl)c(Cl)c1)C(=O)c1cc(C(F)(F)F)cc(C(F)(F)F)c1 | – | 24.9 µM (active)
CCCCCCCCCCCO | – | 107 µM (active)
Clc1cc(Cl)c2c(c1)N=C1CCCCCN1C2 | inactive | –
O=C(O)Cn1c(=O)n(Cc2ccc(Br)cc2F)c(=O)c2ccc(Cl)cc21 | inactive | –
CC[C@@H]1C[C@H](N(Cc2cc(C(F)(F)F)cc(C(F)(F)F)c2)C(C)=O)c2cc(C(F)(F)F)ccc2N1C(=O)OC(C)C | inactive | –
CCCCCCCCOC(=O)c1cc(O)c(O)c(O)c1 | – | 63.2 µM (active)
CC/C(=C(/CC)c1ccc(O)cc1)c1ccc(O)cc1 | – | 79.5 µM (active)
c1ccc2n[nH]nc2c1 | inactive | –
Cc1cn([C@H]2C[C@H](N=[N+]=[N-])[C@@H](CO)O2)c(=O)[nH]c1=O | inactive | –
